In publication PMC12136788 one finds binding signal data, which are given here for 20 molecules.

Where a chain is given by its changes, count along the chain named. Whole data set: some 24,000 sequences, median “enrichment r” near 0.99, cut for the highest 2% near 3.7. Shown is part of a subset that was picked to be rich in the highest values.

The labels stand for the following.
T1: UNK ZnF1-3 (human, UniProt Q9C0B0 31-174)
T1 sequence: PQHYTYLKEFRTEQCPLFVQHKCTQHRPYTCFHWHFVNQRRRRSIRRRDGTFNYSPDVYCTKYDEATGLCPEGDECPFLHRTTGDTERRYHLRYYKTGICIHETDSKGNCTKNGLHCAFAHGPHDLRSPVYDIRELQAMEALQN

B1: chr11:6247107:6247108:+_ENSMUSG00000020456_ENSMUST00000003461|mus_mus|FALSE|FALSE (ssRNA)
RNA: GGGAGUUCUACAGUCCGACGAUCAAACAUAGGUUCGUCCAUCUCAUUGUGGCCAUUUCGUCGAUAACACACCAGAUCAACUACAACAUCCUUGUGGAAGGUGUUUCUCCACUCAGCUGCCACCUUGCAUACAUACAUGACAGCCAACAGAGGAUUGAGCAUCA
B2: chr15:76911001:76911002:-_ENSMUSG00000033565_ENSMUST00000166610|mus_hu|motif|central (ssRNA)
RNA: GGGAGUUCUACAGUCCGACGAUCAAGAGCAUGACAAAAUAAAAACACACAAAUUUACGUCUGAUGUUCACCUUGCCCACGGUUUUUUUUUCCUAUCUUAAAACAGUGCAAACAGGUAACUUAUGCUUUUAAAACACCACGACCCAACAGAGGAUUGAGCAUCA
B3: chr17:17165348:17165349:-_ENSG00000141030_ENST00000268717|hu_mus|motif|central (ssRNA)
RNA: GGGAGUUCUACAGUCCGACGAUCUAUUUGAGAGGUGUAUUUAGGCAGCUGUUGUACUUUGCCAAGUAAUAUCAAAGACACGGGAAUAUACUUUUUAUAUGAUUCCAACAUGAUAUGGCUGACGGCCAUGGCAGGAGUAGUUAUCAACAGAGGAUUGAGCAUCA
B4: chr8:74858975:74858976:-_ENSG00000154582_ENST00000284811|hu_mus|hu_hu_hu_mus_True|8_48 (ssRNA)
RNA: GGGAGUUCUACAGUCCGACGAUCGACCUUGUAGGUAAAAUACAUGCACACUUUUGAUAGCACAUGUGAGGGGAUCUCUCUAAAAUUGACCUCAUUGGUUUCAUUCUCAGCAAACUGACCUGGACCACUCAACAUGGCCUUUAUCAACAGAGGAUUGAGCAUCA
B5: chr2:48026839:48026840:+_ENSG00000116062_ENST00000540021|hu_hu|hu_hu_hu_mus_False|48_88 (ssRNA)
RNA: GGGAGUUCUACAGUCCGACGAUCAUAGUGAGCCACUAGCGUCCUAAAUCUCGAACAGUGGCGGUCAUCCGAAAACUGGCCGAUGAAAAACUUUCCCAGUGAAGUGUCCACAAAGCAAACACCAUACACACGAGUGUGACCAGACAACAGAGGAUUGAGCAUCA
B6: chr11:86535762:86535763:-_ENSMUSG00000047126_ENSMUST00000103186|mus_hu|FALSE|FALSE (ssRNA)
RNA: GGGAGUUCUACAGUCCGACGAUCUGCAAAGCACUGAAUGACUUUAUUUGGGACGUUAGCCCUUAGGUACACACUAAGUGCCAAUGUAGGGUCCACAGAUUUCACAAGAUCACCCAGUUCUUCAGAACAUUCCAGCUUAUCUUCCAACAGAGGAUUGAGCAUCA
B7: chr7:118226368:118226369:-_ENSMUSG00000005610_ENSMUST00000162415|mus_hu|FALSE|FALSE (ssRNA)
RNA: GGGAGUUCUACAGUCCGACGAUCCAGCAGCUGCCACCGCAGCUGCCUCCUCAGGAUCCGGUCGUCGGGGAUAGGGAAGGGAGGGGAAAGGGGAACGGAAAACAAAAAAAAGGGGGAGGGAAGGGGGAGGAAGGAGUCGGGGACCAACAGAGGAUUGAGCAUCA
B8: chr19:8913615:8913616:-_ENSMUSG00000071658_ENSMUST00000096259|mus_hu|mus_mus_mus_hu_False|18_18 (ssRNA)
RNA: GGGAGUUCUACAGUCCGACGAUCAGGGUACCAAAACCUUCUGCCUGAAAUGGGUGCCCCACCCAGUAGGGAGUUGCAGCUGAAAGUAUCUGAUGCAGAAGCAGUGACUAUACGAAAGGUCACUAGAGGGGAGGGCCAGGCCAGCAACAGAGGAUUGAGCAUCA
B9: chr17:65740002:65740003:+_ENSG00000130935_ENST00000581375|hu_hu|hu_hu_hu_mus_False|98_108 (ssRNA)
RNA: GGGAGUUCUACAGUCCGACGAUCAACCCGUUCUUGCCUGGAUGAAGAACAGGAAGAUUCAUAUUAAAAAAAAUAUAUAUCCAUCAAGUUAGGUGUGGUGGCCACACCUUUACUCCCAGCACUUUGGGAGGUGGAUCUCUGAGUCAACAGAGGAUUGAGCAUCA
B10: chr7:90019433:90019434:+_ENSMUSG00000057706_ENSMUST00000082237|mus_hu|mus_mus_mus_hu_True|78_98 (ssRNA)
RNA: GGGAGUUCUACAGUCCGACGAUCAAAUAAUACAGUGUCUUUGCCAUUAAGGCCAUAUAAAAAUAAAAAGAUUUAACCCAGCUACAAAAAAGUUCACUGAACUUAAAUUAAAAUACUUGUAAACAUCUUUGCAAUAUGAAAUAUCAACAGAGGAUUGAGCAUCA
B11: chr4:107545374:107545375:+_ENSMUSG00000028613_ENSMUST00000106731|mus_hu|FALSE|FALSE (ssRNA)
RNA: GGGAGUUCUACAGUCCGACGAUCUGAUGGAUAGCCACAAAGCAUAAUCAUCUUAUUUACAAAAAACAAAUGCCCCAAAACCUAAAAAAGCCCCCCCAGCAACCAAACAUCUUCUGUAAAUAUAGUUUUUAAAUGAUGAGUAAGCAACAGAGGAUUGAGCAUCA
B12: chr1:10192443:10192444:+_ENSG00000130939_ENST00000377157|hu_hu|FALSE|FALSE (ssRNA)
RNA: GGGAGUUCUACAGUCCGACGAUCGACAGCCGCCAUGUAACUGAGAGCAGCCUCACGGGUUUCGCCAUUUAACAAAAUACUAUGCAGAAUCUUAAAAAGCUCUUGCCUUCCGAGCUCUAAGUAAUGCUGCAAUGAUUGGCUAACCAACAGAGGAUUGAGCAUCA
B13: chr18:43483763:43483764:-_ENSMUSG00000024501_ENSMUST00000121805|mus_hu|FALSE|FALSE (ssRNA)
RNA: GGGAGUUCUACAGUCCGACGAUCGCAGACUCUUUUACCUUAGUGGCCUGUCUGAUUGCAUGCAUGUAAAUGGGGGGAGGGGAGUCAAACAAAUCAAGGCUAUGCAUAAACAGAAAACAAAGCAAUAUUCGUAAAGCUAGGCAACAACAGAGGAUUGAGCAUCA
B14: chr7:90019433:90019434:+_ENSMUSG00000057706_ENSMUST00000082237|mus_hu|motif|central (ssRNA)
RNA: B10 RNA with C38U, U39C, G42U, C43G, A45C, U46A, U57C, A58U, U82G, A83G
B15: chr18:43483763:43483764:-_ENSMUSG00000024501_ENSMUST00000121805|mus_mus|FALSE|FALSE (ssRNA)
RNA: GGGAGUUCUACAGUCCGACGAUCUGCAGAAUCUACCUUAGUGGCCUGUCUGAUCGCAUGCAUGUAAGUGGGGGUGGGGUGGGGGUGGGGUUCAAAGAAAUUGAGAGUAUGCAAAAACAGAAACCAAAGCAAUUCAUAAAGCUACAACAGAGGAUUGAGCAUCA
B16: 62932219_62936930_2744_CDS_ENSG00000061987_ENST00000546600|human|control|control (ssRNA)
RNA: GGGAGUUCUACAGUCCGACGAUCCAUAUUAACUAAACCAGUUUCUAACAAUUUGGCAACAGCAAAAAGAGAUGGUUCCUUAUUAUUUCCAUAGGCCAUAUCCAUUGCUUCUAGAGACAAGGAGCAAAGUGCAUUUAUUAAAUGCAACAGAGGAUUGAGCAUCA
B17: chr7:90019490:90019491:+_ENSMUSG00000057706_ENSMUST00000082237|mus_mus|FALSE|FALSE (ssRNA)
RNA: GGGAGUUCUACAGUCCGACGAUCUCCGUCACAAUCGUGUGAUUAUUAAAAUAAUACAGUGUUCUUUGCCAUAAGGCCAUACUAAAAAUAAAAAGAUUUAACCCAGCUACAAAAAAGUUCACUGAACUUAAAUUAAAAUACUUGCAACAGAGGAUUGAGCAUCA
B18: 160625162_160625282_3606_3pUTR_ENSG00000136536_ENST00000259050|human|control|control (ssRNA)
RNA: GGGAGUUCUACAGUCCGACGAUCAAAACUACCACCCUUAAAUUUUAUAUUUUUGCUUUAAGACAGACAAUGCAAAGGUAACUGGCAAGAGGUGAGCAAAUGUUUUAGAACAUUUAUAUUAUUGCUUAAAAUGAGAUUUGAAAUCAACAGAGGAUUGAGCAUCA
B19: chr16:2758876:2758877:+_ENSG00000167977_ENST00000301738|hu_hu|FALSE|FALSE (ssRNA)
RNA: GGGAGUUCUACAGUCCGACGAUCAAUUUUAGUGAAUUAAGUCUUAAUAUCUUUAAAUUAAAAAAACCACAAGCCUAUCUACUAUGUCAAGGUCAAAAAUCAAACAACGCUAAGCGGCCAGCAGCUCCCCAGAGAGGAUGCCCACAACAGAGGAUUGAGCAUCA
B20: chr7:56126341:56126342:+_ENSG00000146731_ENST00000540286|hu_mus|hu_hu_hu_mus_True|8_78 (ssRNA)
RNA: GGGAGUUCUACAGUCCGACGAUCCAUGUUUCUCCUCUUGGCUCUGCGCAGAGCUACUAUGCCUUCUUUCGCAAGGGCAUCUAAGGAAAAGGGGUCAAUCCCCUUUUGAUUAAUAACGACAAAUCCUUUAUCUGAAUCACCACACAACAGAGGAUUGAGCAUCA

The target in the assay is T1, UNK ZnF1-3. Nature of the assay: nsRBNS (natural sequence RNA bind-n-seq); RBNS binding buffer (assumed for nsRBNS): 25 mM Tris pH 7.5, 150 mM KCl, 3 mM MgCl2, 0.01% Triton X-100, 500 ug/ml BSA, 20 U/ml SUPERase-In, 4 C; UNK is unkempt and MSI1 is Musashi-1; names of the RNAs are library labels; protein concentration not given here; high values mean tight binding.
B1: the binding signal turned out to be 0.764 enrichment R.
As for B2, the figure is 1.59 enrichment R; as for B3, 1.03 enrichment R; as for B4, 0.645 enrichment R.
To B5 belongs 1.19 enrichment R; to B6, 0.581 enrichment R; to B7, 1.19 enrichment R.
As for B8, the figure is 1.83 enrichment R.
B9: the binding signal was 0.827 enrichment R.
As for B10, the figure is 3.77 enrichment R; as for B11, 2.81 enrichment R.
For the molecule B12, the binding signal amounted to 1.03 enrichment R.
As for B13, the figure is 1.62 enrichment R; as for B14, 3.64 enrichment R; as for B15, 5.48 enrichment R.
To B16 belongs 1.11 enrichment R; to B17, 3.65 enrichment R; to B18, 8.45 enrichment R.
As for B19, the figure is 3.89 enrichment R.
The molecule B20 came in with a binding signal of 0.804 enrichment R.
